Outcome and AC50 data for 4 molecules are collected here from PubChem BioAssay (EPA / NIEHS).

Assay [1] can be described thus: ATG_CRE_CIS: Attagene CIS-FACTORIAL HepG2 Assay for human cAMP Responsive Element (CRE) binding protein 3 (AID 2282926). The settings on record: HepG2 CRE cis-reporter, Attagene multiplexed mRNA; actives raise or lower the signal. In short, it runs like this: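 HepG2 cells transiently transfected with cis-element-driven multiple reporter transcription units; CRE reporter mRNA measured 24 h after dosing by RT-PCR, 6-FAM labelling, HpaI digestion and capillary electrophoresis. Bidirectional fit versus DMSO baseline.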

Assay [2] has as its target CCAAT/enhancer-binding protein beta (Homo sapiens) (UniProt P17676). The experiment in a line: ATG_C_EBP_CIS: Attagene CIS-FACTORIAL HepG2 Assay for human CCAAT/Enhancer Binding Protein (C/EBP) beta (AID 2282927). The settings on record: HepG2 Attagene cis-factorial transcription factor reporter; actives raise or lower the signal. In short, it runs like this:
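RT-PCR/capillary electrophoresis fluorescence of reporter mRNA, 24 h post-dose, in HepG2 cells carrying transfected cis-promoter reporter units. Bidirectional curve fitting against DMSO baseline captures gain or loss of signal.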

A short description of assay [3]: ATG_CMV_CIS: Attagene CIS-FACTORIAL HepG2 Assay for human CMV (Internal Marker) (AID 2282928).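 Further: endpoint acts as a background internal control marker rather than a target.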 The note with it: HepG2 CMV promoter reporter, transcription factor profiling; actives raise or lower the signal. In short, it runs like this:
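Endogenous transcription factor activity read in HepG2 via transfected cis-promoter reporter units. After 24 h dosing, reporter mRNA measured by RT-PCR/capillary electrophoresis; gain or loss of signal fit relative to DMSO.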

Assay [4] in a line: ATG_DR4_LXR_CIS: Attagene CIS-FACTORIAL HepG2 Assay for human Liver X Receptor (LXR), DR4 submotif (AID 2282929). The note with it: HepG2 Attagene DR4 cis-reporter, mRNA transcription; actives raise or lower the signal. In outline:
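After transient transfection with multiplexed cis-promoter reporter units, HepG2 cells received test chemicals for 24 h. Reporter mRNA induction, detected by fluorescence after RT-PCR and capillary electrophoresis, was scored relative to DMSO.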

Assay [5] is described as follows: ATG_AP_1_CIS: Attagene CIS-FACTORIAL HepG2 Assay for human Activator Protein 1 (AP-1) (AID 2282931). The note with it: HepG2 Attagene cis-factorial AP-1 reporter mRNA; actives raise or lower the signal. In outline: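 After 24 h incubation with test chemical, RNA from transfected HepG2 cells was reverse-transcribed, amplified, fluorescently labelled and digested before capillary electrophoresis. Reporters were driven by cis-regulatory promoters; activity fitted bidirectionally versus DMSO.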

Assay [6] in a line: ATG_BRE_CIS: Attagene CIS-FACTORIAL HepG2 Assay for human Bone Morphogenetic Protein (BMP) Response Element (BRE) (AID 2282933). The note with it: HepG2 BMP response element reporter, Attagene transcription factor profiling; actives raise or lower the signal. In outline: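 Gain- or loss-of-signal was derived by bidirectional fitting against DMSO controls. The signal came from reporter mRNA, measured by RT-PCR and capillary electrophoresis, in HepG2 cells transiently carrying multiple reporter units and dosed for 24 h.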

A short description of assay [7]: ATG_E_Box_CIS: Attagene CIS-FACTORIAL HepG2 Assay for human Enhancer Box (E-box) (AID 2282936). The note with it: HepG2 E-box cis-reporter transcription, actives raise or lower the signal. In short, it runs like this:
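HepG2 cells transiently transfected with multiplexed cis-element reporter units sensing endogenous transcription factor activity; 24 h compound exposure. Reporter mRNA measured by RT-PCR, 6-FAM primer extension, HpaI digestion and capillary electrophoresis; bidirectional fit versus DMSO.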

The nature of assay [8]: ATG_M_19_CIS: Attagene CIS-FACTORIAL HepG2 Assay for M19 Transcription Factor (Internal Marker) (AID 2282939). The settings on record: HepG2 Attagene CIS-FACTORIAL M19 internal marker reporter; actives raise or lower the signal. In outline:
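Following a 24 h exposure, RNA from transfected HepG2 cells was reverse-transcribed, PCR-amplified with reporter-specific primers, end-labelled with 6-FAM and HpaI-digested before capillary separation. Values represent gain or loss versus DMSO.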

Assay [9] in a line: ATG_GATA_CIS: Attagene CIS-FACTORIAL HepG2 Assay for human GATA Binding Protein (AID 2282944). The note with it: HepG2 GATA cis-element reporter, Attagene multiplex mRNA; actives raise or lower the signal. In short, it runs like this: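 DMSO serves as negative control and baseline for bidirectional fitting of reporter mRNA changes. HepG2 cells bearing transiently transfected cis-promoter reporters were exposed 24 h; transcripts detected via RT-PCR and capillary electrophoresis.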

A short description of assay [10]: ATG_ISRE_CIS: Attagene CIS-FACTORIAL HepG2 Assay for human Interferon Regulatory Factor 1 (IRF1) binding to an Interferon-Stimulated Response Element (ISRE) (AID 2282948). The note with it: HepG2 ISRE cis-reporter (Attagene), mRNA transcription readout; actives raise or lower the signal. In outline:
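Transfected HepG2 (multiple reporter transcription units, cis elements) dosed 24 h. RNA → oligo(dT) RT → PCR → 6-FAM primer extension → HpaI → CE. DMSO = negative control/baseline.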

Assay [11] is described as follows: ATG_M_32_CIS: Attagene CIS-FACTORIAL HepG2 Assay for M32 Transcription Factor (Internal Marker) (AID 2282949).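 Further: background control marker of the multiplexed CIS panel rather than a real target.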 The settings on record: HepG2 Attagene cis-factorial M32 reporter, mRNA; actives raise or lower the signal. In outline: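 Internal background marker read-out: RT-PCR/capillary electrophoresis fluorescence of reporter transcripts from transiently transfected HepG2 cells after 24 h chemical exposure. Activity fitted bidirectionally relative to DMSO negative control.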

A short description of assay [12]: ATG_M_06_CIS: Attagene CIS-FACTORIAL HepG2 Assay for M06 Transcription Factor (Internal Marker) (AID 2282950). The settings on record: HepG2 Attagene CIS-FACTORIAL M06 internal marker reporter; actives raise or lower the signal. In outline: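 Fluorescence-labelled RT-PCR products from cis-promoter reporter units, cut with HpaI and resolved by capillary electrophoresis, give the signal. Cells are human HepG2, dosed for 24 h. Serves as background control, fitted relative to DMSO.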

Assay [13] in a line: ATG_MRE_CIS: Attagene CIS-FACTORIAL HepG2 Assay for human Metal Responsive Element (MRE) (AID 2282954). The note with it: HepG2 MRE cis-reporter transcription, Attagene multiplex; actives raise or lower the signal. In short, it runs like this: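 HepG2 cells transiently transfected with multiple cis-element reporter units measure endogenous MTF1-driven transcription. After 24 h compound exposure, reporter mRNA is quantified by RT-PCR with 6-FAM labelling, HpaI digestion and capillary electrophoresis; bidirectional fits versus DMSO.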

In assay [14] the target is Paired box protein Pax-6 (Homo sapiens) (UniProt P26367). The experiment in a line: ATG_Pax6_CIS: Attagene CIS-FACTORIAL HepG2 Assay for human Paired Box 6 (PAX6) (AID 2282956). The note with it: HepG2 CIS-FACTORIAL PAX6 reporter transcription, RNA readout; actives raise or lower the signal. In short, it runs like this:
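Transient MRTU transfection of HepG2 → compound exposure 24 h → TriZol RNA, oligo(dT) RT → PCR, 6-FAM primer extension, HpaI cut → capillary electrophoresis; activity fitted both directions against DMSO.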

A short description of assay [15]: ATG_PXRE_CIS: Attagene CIS-FACTORIAL HepG2 Assay for human Pregnane X Receptor Element (PXRE) (AID 2282957). The note with it: HepG2 Attagene CIS-FACTORIAL PXRE reporter, mRNA; actives raise or lower the signal. In short, it runs like this: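 HepG2 cells transiently transfected with cis-element-driven multiplexed reporter units; after 24 h chemical exposure, reporter mRNA measured by RT-PCR, 6-FAM labelling, HpaI digestion and capillary electrophoresis. Bidirectional fitting relative to DMSO.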

A short description of assay [16]: ATG_Sox_CIS: Attagene CIS-FACTORIAL HepG2 Assay for human SRY-box transcription factor (SOX) (AID 2282960). The note with it: HepG2 Attagene cis-factorial SOX reporter, mRNA; actives raise or lower the signal. In outline: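 Using transiently transfected HepG2 cells, reporter transcription driven by cis elements was assessed 24 h after dosing. Signal was fluorescence of capillary-separated RT-PCR products, with DMSO defining baseline activity.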

Assay [17] concerns the target Transcription factor Sp1 (Homo sapiens) (UniProt P08047). The experiment in a line: ATG_Sp1_CIS: Attagene CIS-FACTORIAL HepG2 Assay for human Specificity Protein 1 (Sp1) (AID 2282961). The settings on record: HepG2 Sp1 cis-reporter transcription, actives raise or lower the signal. In outline:
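After transient transfection of HepG2 cells with cis-promoter reporter units and 24 h chemical treatment, reporter transcripts were quantified by RT-PCR and capillary electrophoresis fluorescence. Gain- and loss-of-signal fitted against DMSO.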

Assay [18] in a line: ATG_TA_CIS: Attagene CIS-FACTORIAL HepG2 Assay for human TA Basal Promoter (AID 2282964). The settings on record: HepG2 Attagene CIS-factorial TA basal promoter reporter; actives raise or lower the signal. In short, it runs like this:
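Multiplexed mRNA reporter assay, HepG2, 24 h. Reporter cDNA amplified, 6-FAM primer-extended, HpaI-cut, CE-sized; DMSO = negative control and baseline.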

A short description of assay [19]: ATG_TCF_b_cat_CIS: Attagene CIS-FACTORIAL HepG2 Assay for human T-Cell-Factor with beta-catenin (TCF/b-cat) (AID 2282965). The note with it: HepG2 TCF/beta-catenin cis-reporter transcription, actives raise or lower the signal. In outline:
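HepG2 cells transiently transfected with multiple cis-promoter-regulated reporter transcription units, so endogenous transcription factor activity is measured. Reporter mRNA read 24 hours after dosing by RT-PCR, fluorescent labelling and capillary electrophoresis; bidirectional fitting against DMSO.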

Assay [20] can be described thus: ATG_TAL_CIS: Attagene CIS-FACTORIAL HepG2 Assay for human TAL Basal Promoter (AID 2282966).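 Further: background control endpoint measuring basal TAL promoter reporter mRNA not a specific factor.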 The note with it: HepG2 Attagene cis-factorial TAL promoter reporter; actives raise or lower the signal. In outline: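 HepG2 cells transiently transfected with multiplexed cis-promoter reporter units, dosed 24 h. Reporter mRNA quantified by RT-PCR, 6-FAM labelling, HpaI digestion and capillary electrophoresis; TAL basal promoter serves as background control, fitted bidirectionally versus DMSO.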

SMILES strings stand for the structures. Activity calls are given as the source filed them. How the source made its calls: active means hit-call score of the fitted dose curve at least 0.9, where 1 is the maximum; inactive means score below 0.9.

Chain of Transcription factor Sp1 (Homo sapiens) (P08047 whole entry, looked up): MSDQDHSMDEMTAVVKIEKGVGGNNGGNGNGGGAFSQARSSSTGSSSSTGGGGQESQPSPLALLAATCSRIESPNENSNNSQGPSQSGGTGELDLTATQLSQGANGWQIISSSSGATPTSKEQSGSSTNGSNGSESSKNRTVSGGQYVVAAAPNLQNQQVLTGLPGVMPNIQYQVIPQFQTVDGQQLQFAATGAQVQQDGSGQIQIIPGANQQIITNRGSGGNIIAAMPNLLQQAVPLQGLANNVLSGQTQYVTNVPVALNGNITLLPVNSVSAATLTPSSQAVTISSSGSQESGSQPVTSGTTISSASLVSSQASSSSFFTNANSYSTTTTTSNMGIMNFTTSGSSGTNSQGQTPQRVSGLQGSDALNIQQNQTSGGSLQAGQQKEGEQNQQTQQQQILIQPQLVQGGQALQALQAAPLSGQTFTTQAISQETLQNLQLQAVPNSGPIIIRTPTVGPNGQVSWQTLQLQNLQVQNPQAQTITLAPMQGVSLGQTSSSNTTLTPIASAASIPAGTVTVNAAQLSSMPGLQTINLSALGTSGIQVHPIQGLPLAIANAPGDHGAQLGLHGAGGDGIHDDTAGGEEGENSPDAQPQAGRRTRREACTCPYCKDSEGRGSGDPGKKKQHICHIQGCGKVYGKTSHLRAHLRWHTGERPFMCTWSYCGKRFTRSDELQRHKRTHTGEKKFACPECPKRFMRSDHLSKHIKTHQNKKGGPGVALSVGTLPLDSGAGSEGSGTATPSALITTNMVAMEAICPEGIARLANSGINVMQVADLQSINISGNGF
Chain of CCAAT/enhancer-binding protein beta (Homo sapiens) (P17676 whole entry, looked up): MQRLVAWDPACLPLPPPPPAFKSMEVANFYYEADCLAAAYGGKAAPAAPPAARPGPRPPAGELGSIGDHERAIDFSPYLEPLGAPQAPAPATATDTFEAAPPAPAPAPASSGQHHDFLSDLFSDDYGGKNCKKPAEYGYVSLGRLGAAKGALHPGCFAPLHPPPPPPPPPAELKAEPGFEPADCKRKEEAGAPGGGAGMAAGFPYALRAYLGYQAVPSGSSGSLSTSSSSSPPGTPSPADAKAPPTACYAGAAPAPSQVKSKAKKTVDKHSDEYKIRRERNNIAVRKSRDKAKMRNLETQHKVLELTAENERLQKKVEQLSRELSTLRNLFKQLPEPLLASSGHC
Chain of Paired box protein Pax-6 (Homo sapiens) (P26367 whole entry, looked up): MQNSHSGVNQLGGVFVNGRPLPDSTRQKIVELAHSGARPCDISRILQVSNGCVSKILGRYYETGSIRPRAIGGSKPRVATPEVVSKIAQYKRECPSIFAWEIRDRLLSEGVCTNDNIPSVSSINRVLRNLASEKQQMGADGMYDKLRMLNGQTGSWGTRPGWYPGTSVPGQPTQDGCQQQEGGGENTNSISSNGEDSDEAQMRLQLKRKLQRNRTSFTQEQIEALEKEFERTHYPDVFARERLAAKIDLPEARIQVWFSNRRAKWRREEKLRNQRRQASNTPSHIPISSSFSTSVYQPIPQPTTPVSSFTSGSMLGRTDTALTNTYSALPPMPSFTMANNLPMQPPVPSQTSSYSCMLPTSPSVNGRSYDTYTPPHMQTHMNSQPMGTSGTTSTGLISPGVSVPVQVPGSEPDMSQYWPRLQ

For the molecule `O=C(O)c1ccccc1C(=O)O`, the call in [1], in assay [2], in assay [3], in [4], in [5] and in assay [6] was inactive. Also, the result in assay [7], in assay [8], in [9], in assay [10], in [11] and in [12] was inactive. For the same molecule, the molecule was classed as inactive in [13], in assay [14], in [16], in [17], in [18] and in assay [19]. Also, in assay [20], the molecule was called inactive. Besides, the AC50 in [15] was 28.3 µM (active).

In the case of `CCCCCCC(O)CCCCCCCCCCC(=O)OC` (stereo not given), the molecule was called inactive in [1], in assay [2], in [3], in [4], in assay [5] and in assay [6]. The result in assay [7], in [8], in assay [9], in assay [10], in [11] and in [12] was inactive. Further, the molecule was called inactive in assay [13], in assay [14], in assay [16], in assay [17], in [18] and in [19]. Also, the molecule was called inactive in assay [20]. Besides, the AC50 in assay [15] is 27.5 µM (active).

With `C=CN1CCCCCC1=O`, the molecule was called inactive in [1], in assay [2], in assay [3], in assay [4], in [5] and in assay [6]. The outcome in [7], in assay [8], in assay [9], in assay [10], in assay [11] and in assay [12] was inactive. Besides, the result in assay [13], in assay [14], in [15], in assay [16], in assay [17] and in assay [18] was inactive. Moreover, the molecule was classed as inactive in assay [19] and in assay [20].

For the molecule `CC(C)CC(=O)CC(C)C`, the molecule was classed as inactive in assay [1], in assay [2], in [3], in assay [4], in [5] and in [6]. The outcome in [7], in assay [8], in [9], in assay [10], in assay [11] and in assay [12] was inactive. Also, the molecule was classed as inactive in assay [13], in assay [14], in assay [15], in assay [16], in assay [17] and in [18]. The molecule was classed as inactive in assay [19] and in assay [20].
